# Screens (PubChem)
# Compounds with a hit are over-represented: about 5.9% of the library has one in this group of screens.
# ATXN2 expr inh = inhibitors of ATXN2 expression | AID 1745845 | Potency, µM (highest dose often 57 µM), without a hit: top-dose activity change, negative = inhibition, hits mostly inhibitors | HEK-293 ATXN2-luciferase reporter, luminescence, 24 h | 0.72% of 360,000 active; also: % is scaled to controls: 0 for no effect and ±100 for the full control effect; nearly all actives have a fitted effect of over 55% in size
#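 ATXN2-luciferase reporter cells (luciferase flanked by upstream and downstream ATXN2 gene portions) were treated 24 h at 37 °C with compounds at up to 57 uM. SteadyGlo luminescence gave expression; GF-AFC fluorescence gave viability.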
# S2 tox = cell viability loss in ATXN counter-screen. 0.49% of 400,000 active. AID 651635. Potency, µM (top dose mostly 56.7 µM), hits mostly cytotoxic. S2 cells (HEK-293 line with an ATXN2-luciferase reporter) viability, CellTiter-Fluor protease fluorescence, 24 h; also: nearly all actives have a fitted effect of over 40% in size
# TGFb SMAD3 inh = blocks TGF-b signaling; Potency, µM (doses to about 46.1 µM), without a hit: at the highest dose activity, negative = inhibition, hits mostly inhibitors; AID 588855; HepG2 CAGA-GFP TGF-b/SMAD3 reporter, GFP fluorescence, 18 h; TGF-beta stimulated, 500 pg/mL final; 1.2% of 410,000 active; also: % is scaled to controls: 0 for no effect and ±100 for the full control effect; nearly all actives have a fitted effect of over 65% in size
#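 Using HEPG2 CAGA-GFP reporter cells at 1000 cells/well, we pinned test compounds, stimulated with recombinant TGF-beta (500 pg/mL final) and measured total well GFP after 18 h.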
# KB-V1 MDR tox = kills drug-selected multidrug resistant KB-V1 cells | Potency, µM (doses to about 46.1 µM), usual class: cytotoxic | 3.4% of 400,000 active | KB-V1 MDR cells viability, CellTiter-Glo, 72 h; also: % is scaled to controls: 0 for no effect and ±100 for the full control effect; nearly all actives have a fitted effect of over 60% in size
#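 KB-V1 MDR subline cells in DMEM (phenol-red free, 10% FBS) exposed to compounds in qHTS concentration series for 72 h at 37 degrees C. Viability read by CellTiter-Glo luminescence; concentration-effect curves fitted after normalization and correction.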
# HepG2 tox = HepG2 cytotoxicity, counter-screen for TGF-b inhibitors. AID 588856. Potency, µM (highest dose often 46.1 µM), for the others: top-dose activity change, negative = cytotoxicity, usual class: cytotoxic. HepG2 CAGA-GFP viability, ATP luminescence, 18 h. 0.76% of 410,000 active
#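 HepG2 CAGA-GFP cells (1000/well, DMEM with 1% FBS) received compound, then TGF-beta at 500 pg/mL final, and were incubated 18 hours at 37 degrees C. Viability was read by CellTiter-Glo luminescence. Media-only wells were set as complete cell-killing and DMSO as no toxicity.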
# KB-3-1 cytotox = KB-3-1 parental cell cytotoxicity; KB-3-1 viability, CellTiter-Glo ATP luminescence, 72 h; Potency, µM (doses to about 46.1 µM), hits mostly cytotoxic; 1.4% of 400,000 active; also: % is scaled to controls: 0 for no effect and ±100 for the full control effect; nearly all actives have a fitted effect of over 60% in size
#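 Parental KB-3-1 adenocarcinoma cells in phenol-red-free DMEM with 10% FBS were pin-treated with compounds at several concentrations, incubated 72 h at 37 °C, and viability read by CellTiter-Glo luminescence; concentration-effect curves were fitted after normalization.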
# * = called active by the depositor; i = inactive; ? = inconclusive; . = no result shown; ! = not active in a repeat; [ ] = remark or other dose. Calls follow the shape of the dose curve; as a rule, active = well fitted curve in the direction sought with a large enough effect; inconclusive = small, poorly fitted or top-dose-only effect, or another doubt; inactive = no such curve, though single readings can be large; an effect the other way counts as inactive or inconclusive. Potency is read from the fitted curve at half-maximal effect.
SMILES,ATXN2 expr inh,S2 tox,TGFb SMAD3 inh,KB-V1 MDR tox,HepG2 tox,KB-3-1 cytotox
CN1C=CC2=C(C#N)C(N)C(C#N)(C#N)C(c3ccccc3)C2C1 (centres undefined),-5%,i,?,15µM*,-14%,i
O=C(Nc1nccs1)[C@@H]1CC=C[C@@H]2CCN(C3CC3)C(=O)[C@@H]21,.,.,2%,i,-2%,i
COc1ccccc1N1CCN(C(=O)c2cc(-c3cccs3)on2)CC1,5%,i,-19%,18µM*,-14%,i
CN(CC(=O)Nc1ccc(F)cc1)C(=O)COc1ccccc1Cc1ccccc1,-17%,i,?,18µM*,14%,?
O=c1cc(-c2ccccc2Cl)oc2c([N+](=O)[O-])c(O)cc(O)c12,?,i,13µM*,i,-6%,i
C=CCn1c(-c2cccnc2Cl)nc2cc(Cl)c(Cl)cc21,9%,i,-3%,i,-15%,i
Cc1ccc(NC(=O)c2ccc([N+](=O)[O-])o2)cc1S(=O)(=O)N1CCOCC1,?,i,14µM*,?,-55%,?
O=C(c1cccs1)N1CCN(c2ccc(F)cc2)CC1,13%,i,-9%,i,-2%,i
Cc1ccc(C)c2[nH]c(=O)c(CN(CC3CCCO3)C(=O)NC3CCCCC3)cc12 (centres undefined),-9%,i,-11%,15µM*,-43%,i
Cc1ccc(Cl)cc1-c1cc(C(=O)Nc2ccc(F)cc2)[nH]n1,-38%,?,?,?,-35%,?
COc1cccc(CN2CC34CC(c5ccc(C(C)=O)cc5)C(CC3S2(=O)=O)O4)c1 (centres undefined),.,.,0%,.,-12%,.
COc1ccc(-c2cc(-c3ccccc3)c(C#N)c(SCC(O)CS(=O)(=O)Cc3ccccc3)n2)cc1 (centres undefined),-14%,i,-21%,i,-21%,i
O=C(CCN1C(=O)/C(=C\c2ccccc2)SC1=S)N1CCOCC1,58%,i,1%,?,-1%,?
CCOc1ccccc1NS(=O)(=O)c1ccc(N2CCCCS2(=O)=O)cc1,.,.,7%,.,10%,.
Cn1cccc1/C=N/NC(=O)c1cc(-c2cccs2)nc2ccccc12,-23%,i,0%,6.5µM*,-33%,7.3µM*
O=S(=O)(N/N=C/c1ccccc1OCc1ccc(Cl)cc1)c1ccccc1,24%,i,?,16µM*,-5%,?
Cc1ccc(-c2nnc(N3CCCCCC3)c3ccccc23)cc1,-9%,i,-21%,?,-14%,23µM*
COc1ccc(C(=O)Nc2ccc3ccccc3c2)cc1,.,i,5%,i,-6%,i
Cc1ccc(-c2noc(CN(C(=O)Cc3ccccc3)C(C)C)n2)cc1,2%,i,-13%,23µM*,-5%,i
COC(=O)c1ccccc1NC(=O)c1nc(S(=O)(=O)Cc2cccc(C)c2)ncc1Cl,.,.,-3%,.,4%,.
O=C(COC(=O)c1ccccc1)c1ccc(S(=O)(=O)N2CCCCC2)cc1,-1%,i,0%,i,6%,i
COc1ccc(/C=N/Nc2cc(C)nc(-n3nc(C)cc3C)n2)cc1,20µM*,?,0%,i,-24%,?
O=C1c2cccc(Cl)c2C(=O)N1c1ccccn1,-4%,i,0%,i,-44%,i
COc1ccc(-n2sc3ccc(F)cc3c2=O)cc1,?,25µM*,?,?,-65%,?
Cc1cccc(N2CCN(C(=S)NCCc3ccccc3)CC2)c1C,1%,i,5%,?,17%,i
SMILES,ATXN2 expr inh,S2 tox,TGFb SMAD3 inh,KB-V1 MDR tox,HepG2 tox,KB-3-1 cytotox
COc1cc(C(=O)NCC(c2ccco2)N2CCCC2)ccc1OCc1c(C)noc1C (centres undefined),22%,i,-15%,10µM*,2%,?
O=C(CCS(=O)(=O)Cc1ccccc1)N1CCc2ccccc2C1,4%,i,7%,16µM*,0%,i
O=C(c1cccc([N+](=O)[O-])c1)N1c2ncnn2C2(CCCCC2)[C@@H]2CCCC[C@@H]21,-23%,i,1%,i,-16%,i
CCN(CC)CCC(c1ccc(N(C)C)cc1)c1c(OC)cc(OC)c2c1OC(=O)CC2c1ccc(OC)cc1 (centres undefined),.,.,-6%,.,-22%,.
C/C(=N\NC(=O)c1cccc([N+](=O)[O-])c1)c1cccc(NC(=O)C2CC2)c1,4%[11.3 µM],i,9%,i,21%,i
CCC1=C(c2ccc(C)cc2)S(=O)(=O)N=C1N1CCC(C(=O)Nc2ccccc2C(=O)OC)CC1,-11%,i,?,?,-18%,i
O=C(CN1CCN(S(=O)(=O)c2ccc(F)cc2)CC1)Nc1ccc2c(c1)OCCO2,0%,i,-2%,?,-1%,i
COCC1CCN(C(=O)c2cc(COc3ccc4ncccc4c3)on2)CC1,-29%,i,-26%,7.3µM*,-21%,?
O=C(N[C@H]1CCC(=O)N([C@H](CSc2ccccc2)Cc2ccccc2)CC1)OCc1ccccc1,-20%,?,?,18µM*!,-11%,?
Cc1ccc2ccc3cccnc3c2n1,?,?,-18%,?,-31%,12µM*
COc1ccc(-c2nc3n(n2)C(c2ccccc2F)C(C(=O)Nc2cccnc2)=C(C)N3)cc1OC (centres undefined),-7%,?,?,i,-21%,i
Fc1ccccc1C1c2cccn2CCN1C(=S)Nc1cccc(Br)c1 (centres undefined),.,i,4%,i,-2%,i
Clc1ccc2nc(SCc3nnc(-c4ccccc4)o3)[nH]c2c1,-16%,i,6%,16µM*,7%,i
Cc1cc(NS(=O)(=O)c2ccc(NC(=S)NC(=O)c3ccccc3)cc2)no1,4%,i,-2%,i,-3%,i
CN1CC[C@H](c2c(O)cc(O)c3c(=O)cc(-c4ccccc4Cl)oc23)[C@@H](O)C1,.,.,0.22µM*,.,-3%,.
Cc1ccc(S(=O)(=O)N2CCOCC2)cc1NC(=O)CN1CCN(C)CC1,-17%,i,0%,i,-3%,i
CN(CCO)C(=O)c1ccc(-c2nn(C)c(=O)c3ccccc23)cc1,0%,i,-24%,i,0%,i
CC(C)C(=O)Nc1cccc(C2CN3CCSC3=N2)c1 (centres undefined),3%,i,.,.,.,.
COC1=C(Nc2ccc(OC)cc2)C(=O)c2ccccc2C1=O,3%,?,16µM*,?,-58%,i
